Screening results: PubChem, The Scripps Research Institute Molecular Screening Center
This is a sample that favours compounds with a hit; in the whole collection about 3.5% have one here.
MITF inh: blocks human microphthalmia-associated transcription factor; O75030; AlphaScreen MITF homodimerization, bead proximity signal; inhibition, % at 2.6 µM; hit rate 0.91% among 650,000; AID 1259374; in the data active means inhibition above about 50%;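 further: 0% = vehicle wells with protein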
GPR151 ag: human GPR151 activation | Q8TDV0 | PathHunter beta-arrestin GPR151 cells, luminescence | activation, % at 11.2 µM | hit rate 1% among 650,000 | AID 1508602; in the data active means activation above about 4.9%;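 further: 0% = median of compound wells and 100% = cells with positive control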
Target sequence (Q8TDV0 whole entry, looked up): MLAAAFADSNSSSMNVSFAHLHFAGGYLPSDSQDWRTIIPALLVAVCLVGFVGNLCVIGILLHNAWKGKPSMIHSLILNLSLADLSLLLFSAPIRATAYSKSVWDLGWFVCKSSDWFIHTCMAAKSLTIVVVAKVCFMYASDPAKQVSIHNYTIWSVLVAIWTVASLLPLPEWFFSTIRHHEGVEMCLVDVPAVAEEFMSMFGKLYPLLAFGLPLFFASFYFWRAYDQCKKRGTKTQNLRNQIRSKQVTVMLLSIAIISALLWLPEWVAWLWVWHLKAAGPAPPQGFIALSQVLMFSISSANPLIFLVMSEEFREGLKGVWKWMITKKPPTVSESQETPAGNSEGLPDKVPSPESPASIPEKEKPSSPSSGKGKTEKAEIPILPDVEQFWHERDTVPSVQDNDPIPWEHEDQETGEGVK
TEAD-YAP inh: TEAD-YAP interaction inhibition. HEK-TIYL cells, TEAD-Gal4/YAP UAS-luciferase luminescence. inhibition, % at 9.12 µM. hit rate 1.4% among 640,000. AID 1259422; in the data active means inhibition above about 32%;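 further: 0% = median of test compound wells and 100% = reference inhibitor wells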
FBW7 activator: human FBW7 E3 ligase activation, primary screen. Q969H0. AID 1259310. normalized activity (activation), % at 26.1 µM. AlphaScreen FBW7–phospho-cyclin E peptide binding, activator screen. hit rate 0.13% among 650,000; in the data active means normalized activity above about 1.9%;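 further: purified mutant Fbw7 with reduced substrate affinity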
MITF confirm: confirmation of human MITF inhibitors. shares compounds with MITF inh. AlphaScreen MITF homodimerization, biotin/His-MITF beads. inhibition, % at 2.6 µM. hit rate 16% among 4,700;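 active means inhibition above a cutoff derived from the DMSO control wells, cut at about 28% in these data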;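 further: 0% = MITF dimer wells with DMSO only; inhibitors lower the bead chemiluminescence by keeping MITF from dimerizing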
AS interf DR: counter-screen: compounds optically interfering with AlphaScreen. shares compounds with MITF inh. AlphaScreen optical interference counterscreen, cell-free. IC50, µM. hit rate 6% among 480. AID 1259373; call rule not given here
AS interf ctr: optically interferes with AlphaScreen signal. inhibition, % at 2.6 µM. shares compounds with MITF inh. hit rate 7.6% among 4,700. LysRS AlphaScreen counterscreen, signal interference, triplicate. AID 1259376;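 active means inhibition above a cutoff derived from the DMSO control wells, cut at about 30% in these data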
Starred values were filed as active, the others as inactive; · = no result shown; ! = repeats disagree.

SMILES | MITF inh | GPR151 ag | TEAD-YAP inh | FBW7 activator | MITF confirm | AS interf ctr | others
Cc1cc(Br)ccc1OCCOCCn1ccnc1 | 63* | -2 | -6 | 0 | 3 | 8
CC(C)=CCCC1(C)OC(=O)N(n2cnnc2)C1(C)O (stereo unspecified) | 17 | -1 | -4 | 0 | · | ·
CN(C)CCNCCCOc1ccccc1 | 56* | -2 | 11 | 0 | 5 | 16
COc1ccc(C(=O)Nc2ccc(C(=O)N3CCCCC3)cc2)cc1 | 3 | -1 | -10 | 1 | · | ·
Cn1c(-c2cccc([N+](=O)[O-])c2)cnc1NCc1cccc(F)c1 | 52* | 0 | -11 | 0 | -8 | -8
O=C(c1cccs1)N1CCN(C(=O)N2CCCCCC2)CC1 | 8 | 4 | -8 | 0 | · | ·
COc1cc(S(=O)(=O)N(Cc2cccs2)C2CCCC2)ccc1-n1cnnn1 | -1 | 1 | -6 | 0 | · | ·
O=C(NCC1CCCO1)c1ccc2c(=O)n(Cc3cccc(Br)c3)c(=S)[nH]c2c1 (stereo unspecified) | 58* | 1 | -2 | 0 | 1 | -1
O=C1CCC(CCNCCOc2ccc(F)cc2)N1Cc1cccc(Cl)c1 (stereo unspecified) | 71* | 0 | -3 | 0 | 1 | 3
CCn1c2ccccc2c2cc(CN3CCN(Cc4cc(OC)c(O)c(OC)c4)CC3)ccc21 | 46 | 1 | -6 | 0 | · | ·
CSc1ccc(CC2(CCC(=O)N(C)CC3CCCCO3)CCC(=O)N2)cc1 (stereo unspecified) | 8 | -1 | -3 | 0 | · | ·
CCN(CC)CCN(C)Cc1ccc([N+](=O)[O-])cc1 | 73* | 1 | -8 | 0 | 8 | 21
NN1C(=O)/C(=C\c2ccc(Cl)cc2)NC1=S | 53* | 0 | 12 | 0 | 1 | 8
Cc1ccc(N2CCN(C(=O)CN(C)S(=O)(=O)c3cnc[nH]3)CC2C)cc1 (stereo unspecified) | 8 | 1 | 5 | 0 | · | ·
CCOC(=O)C1=C(C)Nc2nnnn2C1c1ccc(OC)c(OC)c1 (stereo unspecified) | -2 | 0 | 0 | 0 | · | ·
O=C(c1ccccc1F)N1CCN(Cc2cccc(F)c2)CC1 | 54* | 1 | -6 | 0 | -3 | 4
CC(Sc1nnc(-c2ccc([N+](=O)[O-])cc2)o1)C(N)=O (stereo unspecified) | 69* | 0 | 4 | 0 | 5 | 20
CCN1CCN(CCCOc2ccc(C)cc2Cl)CC1 | 68* | 0 | -6 | 0 | 12 | 14
COC(=O)C(NCC(=O)NCc1ccc(Cl)cc1)C(C)C (stereo unspecified) | 66* | -1 | 5 | 0 | 15 | 19
CCCc1cc(=O)[nH]c(Nc2ccc(N(C)C)cc2)n1 | 24 | 0 | -29 | 0 | · | ·
O=[N+]([O-])c1ccc(CN2CCN(c3ncccn3)CC2)o1 | 58* | 0 | 9 | 0 | 5 | 1
CC(C)c1cccc(OCCCN2CCOCC2)c1 | 56* | 3 | -1 | 0 | 14 | 15
COc1ccccc1N1CCN(C2CCN(C3CCCCC3)CC2)CC1 | 69* | -1 | -2 | 0 | -8 | -2
CCOc1ccccc1CN1CCC(C(=O)NCCN2CCOCC2)CC1 | 52* | 0 | 1 | 0 | 4 | 16
CC(C)N(CCNc1nc(Nc2ncccn2)nc2c1ncn2-c1ccccc1)C(C)C | 0 | -2 | 1 | 0 | · | ·
SMILES | MITF inh | GPR151 ag | TEAD-YAP inh | FBW7 activator | MITF confirm | AS interf ctr | others
c1ccc(CN2CCC(Nc3nc(Nc4ccccc4)nc4c3ncn4C3CCCCC3)CC2)cc1 | 18 | 0 | 8 | 0 | · | ·
CN1CCN(C(=O)c2cc(Cl)ccc2[N+](=O)[O-])CC1 | 12 | -1 | 3 | 0 | · | ·
COc1ccc(C2C(C#N)=C(N)OC3=C2C(=O)CC(C)(C)C3)c2ccccc12 (stereo unspecified) | 70* | 0 | 5 | 0 | 8 | 12
COc1ccc(OC)c(-n2c(=S)sc3c(=O)n(C4CCCCC4)c(SCc4cccc([N+](=O)[O-])c4)nc32)c1 | 33 | 2 | -1 | 0 | · | ·
CCOC(=O)CCCC(=O)N1CCOCCN(C(=O)CCCC(=O)OCC)CCOCC1 | 13 | 0 | 4 | 0 | · | ·
O=C(Nc1ccc(O)c(-c2nc3ccccc3s2)c1)c1cccc(Oc2ccccc2)c1 | 61* | 1 | 0 | 0 | 3 | 1
Cc1cccc(NC(=O)c2cc(-c3ccccc3)nc3ccccc23)c1C | 1 | -1 | 15 | 0 | · | ·
COc1cccc(-c2ccc(=O)n(CC(=O)NCC3CCCO3)n2)c1 (stereo unspecified) | 51* | -1 | 3 | 0 | 14 | 11
CCC(=O)Nc1ccc(C(=O)Nc2ccccc2C#N)cc1 | 51* | -1 | -9 | 0 | -10 | -6
CC(C)CCCC(C)CCOC(=O)CN1CCOCC1 (stereo unspecified) | 4 | -1 | -7 | 0 | · | ·
COc1ccccc1N1CCN(Cc2cc([N+](=O)[O-])c3cccnc3c2O)CC1 | 18 | -1 | 14 | -1 | · | ·
O=C(c1cn(-c2ccccc2)nc1C12CC3CC(CC(C3)C1)C2)N1CCOCC1 | 59* | 0 | -3 | 0 | 3 | 11
O=C(CNCCCO)Nc1ccccc1N1CCCCC1 | 57* | 0 | -2 | 0 | 7 | 18
CCc1nc(NCC(C)C)c2nnn(Cc3ccccc3)c2n1 | 61* | 0 | -3 | 0 | -6 | -2
COCCCNS(=O)(=O)c1ccc(OC)c(I)c1 | 4 | -1 | -2 | 0 | · | ·
O=C(c1cccc(-c2ccccc2)c1)N1CCCC(N2CCC(CO)CC2)C1 (stereo unspecified) | 4 | 1 | 6 | 0 | · | ·
O=C(Nc1nc(-c2ccc(Br)cc2)cs1)c1ncn[nH]1 | 63* | 1 | -13 | -1 | 44* | 78*
COc1ccc(C(=O)NC2CCCCC2)cc1S(=O)(=O)N1CCC(C)CC1 | 67* | 0 | 0 | 0 | 10 | 13
CC(C)c1ccc(C2C(C#N)=C(N)OC(N)=C2C#N)cc1 | -7 | 0 | -2 | 0 | · | ·
CCCN(CCO)Cc1c(F)cccc1Cl | 56* | 1 | -2 | 0 | -7 | -9
O=C(OCC(=O)c1ccc([N+](=O)[O-])cc1)C(=O)OCC(=O)c1ccc([N+](=O)[O-])cc1 | 61* | 0 | 3 | -1 | 8 | 29
CCc1ccc(CN2CCN(Cc3cc(OC)c(O)c(OC)c3)CC2)cc1 | 66* | -1 | -5 | 0 | 51* | 7 | AS interf DR=>5.8
CCOC(=O)C1CCN(C(=O)C2CCN(Cc3ccc(CC)cc3)CC2)CC1 | 61* | -2 | 13 | 0 | 7 | 16
CS(=O)(=O)N1CCN(Cc2cccc(Br)c2)CC1 | 63* | 1 | -12 | 0 | 14 | 15
CC(C)CN1C(=O)N(c2cccc(F)c2)C(=O)C1CC(=O)Nc1cccc(F)c1 (stereo unspecified) | 12 | -1 | -8 | 1 | · | ·
CC(=O)c1ccc(N2CCN(C(=O)Nc3ccc(C)cc3)CC2)cc1 | 6 | 2 | 0 | 1 | · | ·
